Bioassay records from PubChem BioAssay.
This is a sample that favours compounds with a hit; in the whole collection about 2% have one here.
ABHD5-PLIN5 inh = inhibitors of human ABHD5-perilipin-5 interaction | Split G. princeps luciferase complementation, luminescence, 4 h | inhibition, % at 4 µM | 360,000 tested, 0.78% active | AID 602281;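 active means inhibition above the mean inhibition across every tested compound plus 3 SD, cut at about 22% in these data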
Exocytosis inh = blocks lytic granule exocytosis; inhibition, % at 10 µM; AID 651702; TALL-104 LAMP-1 surface exposure, flow cytometry; cells stimulated with thapsigargin and PMA; 360,000 tested, 0.66% active;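 active means inhibition above about 55%, limit read from the data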
Beta2AR agonist = activates human beta-2 adrenergic receptor causing internalization | P07550 | Am2.2-beta2AR cells, FAP receptor internalization, flow cytometry | response, % (test concentration not listed) | 340,000 tested, 0.43% active;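 active means response above a set limit, near 3 SD of response in nonfluorescent compounds, cut at about 42% in these data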
TLR4 MyD88 comp = blocks binding of human TLR4 to MyD88. O00206+Q99836. HeLa CL3-4 TLR4/MyD88 BLA complementation, FRET ratio. inhibition, % at 8.4 µM. 200,000 tested, 0.18% active; in the data active means inhibition above about 25%
TLR9-MyD88 block = inhibitors of human TLR9-MyD88 binding; Q9NR96+Q99836; CHO BLA complementation TLR9-MyD88, CCF4 FRET ratio; inhibition, % at 4.98 µM; 340,000 tested, 0.21% active; AID 504734;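 active means inhibition above the mean over all tested compounds plus 3 SD, cut at about 21% in these data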
NOD2 RIPK2 PPI = inhibitors of human NOD2-RIPK2 interaction | O43353 | AID 624267 | 360,000 tested, 0.38% active | CHO BLA complementation NOD2-RIPK2, CCF4 ratio | inhibition, % at 4.98 µM; in the data active means inhibition above about 21%
Target sequence (O43353 whole entry, looked up): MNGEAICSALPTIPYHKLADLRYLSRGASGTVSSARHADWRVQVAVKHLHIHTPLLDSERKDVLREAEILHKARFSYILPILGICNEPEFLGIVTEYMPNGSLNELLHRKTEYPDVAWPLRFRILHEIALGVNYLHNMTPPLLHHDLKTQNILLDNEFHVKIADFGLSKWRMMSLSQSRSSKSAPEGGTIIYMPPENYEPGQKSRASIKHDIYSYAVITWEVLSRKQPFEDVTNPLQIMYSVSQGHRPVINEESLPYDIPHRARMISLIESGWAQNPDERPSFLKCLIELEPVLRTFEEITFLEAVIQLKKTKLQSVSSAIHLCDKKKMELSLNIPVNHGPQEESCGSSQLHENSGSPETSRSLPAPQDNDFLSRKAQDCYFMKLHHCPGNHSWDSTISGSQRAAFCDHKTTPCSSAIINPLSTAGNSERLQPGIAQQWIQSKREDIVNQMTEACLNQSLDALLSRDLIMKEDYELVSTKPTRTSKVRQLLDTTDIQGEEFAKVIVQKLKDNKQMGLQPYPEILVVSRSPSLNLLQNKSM
Exocytosis CP01 = lytic granule exocytosis inhibition; shares compounds with Exocytosis inh; TALL-104 cells, LAMP-1 externalization, flow cytometry; stimulated with PMA plus thapsigargin; inhibition, % at 10 µM; 1,500 tested, 11% active; in the data active means inhibition above about 60%
Large screens that a line does not name were inactive (follow-up assays come after a bar, where shown).

Cc1c(Cl)ccc2c(C(O)CBr)cc(-c3ccccc3)nc12 (configuration not stated)	Exocytosis inh 63.7 (no result: TLR4 MyD88 comp) | Exocytosis CP01 inactive
Cc1ccc(S(=O)(=O)N2C[C@H]3C(=O)C[C@@H]4C(=O)N(c5ccccc5)C(=O)[C@@H]4[C@@H]3C[C@H]2c2cccs2)cc1	none (no result: Beta2AR agonist, TLR4 MyD88 comp, TLR9-MyD88 block)
CCN(CC)Cc1ccc(NC(=O)c2sc3cc(Cl)ccc3c2Cl)cc1	Exocytosis inh 81.1 (no result: TLR4 MyD88 comp) | Exocytosis CP01 inactive
CC(=O)Oc1ccc(-n2c(=O)c3ccccc3c3ccccc3c2=O)cc1	none
Cc1c(C(=O)O)sc2nc(-c3cccs3)cc(C(F)(F)F)c12	none (no result: TLR4 MyD88 comp)
CC(C)N(c1ccccc1)c1ccc(NC(=O)[C@@H]2O[C@H](CO)[C@@H](O)[C@H]2O)cc1	none (no result: Beta2AR agonist, TLR4 MyD88 comp, TLR9-MyD88 block)
CCn1c(=O)c2c3c(sc2n2c(SCc4ccc(F)cc4)nnc12)CCCC3	Exocytosis inh 56 (no result: TLR4 MyD88 comp) | Exocytosis CP01 inactive
CCCNC(=O)C1(C)CCN(Cc2ccc(OCc3ccccc3)cc2)C1 (configuration not stated)	none (no result: Beta2AR agonist, TLR4 MyD88 comp, TLR9-MyD88 block)
Cc1cccc(NC(=O)c2sc3nc(C)nc(N4CCOCC4)c3c2C)c1	none (no result: Beta2AR agonist, TLR4 MyD88 comp)
CC1(C)Cc2c(cnn2-c2ccccc2)C(NC(=O)CCN2CCCC2=O)C1 (configuration not stated)	none (no result: TLR4 MyD88 comp)
CCc1ccccc1N(C)S(=O)(=O)c1ccc(-c2cc(C)no2)s1	Exocytosis inh 68 (no result: TLR4 MyD88 comp) | Exocytosis CP01 inactive
CCNC(=O)C1CCCN(C(=O)c2ccccc2F)CC1 (configuration not stated)	none (no result: Beta2AR agonist, TLR4 MyD88 comp, TLR9-MyD88 block)
Nc1c(C(=O)NCc2ccc(F)cc2)c2nc3ccccc3nc2n1CCCN1CCOCC1	Exocytosis inh 62 | Exocytosis CP01 90
COc1cccc(-c2cnc3c(NC=O)cc(-c4ccccc4)cn23)c1	Exocytosis inh 96.6 (no result: Beta2AR agonist, TLR4 MyD88 comp, TLR9-MyD88 block) | Exocytosis CP01 70.3
Cc1cccc(NC(=O)c2cc([N+](=O)[O-])ccc2Cl)c1O	none
Cc1ccc(C)c(NC(=O)COC(=O)c2cc(=O)c3ccccc3o2)c1	Exocytosis inh 73 (no result: TLR4 MyD88 comp) | Exocytosis CP01 inactive
CCCOc1ccc(C(=O)CCN2CCN(C(=O)OCC)CC2)cc1	Exocytosis inh 60 | Exocytosis CP01 inactive
